Data on 23 compounds can be found in PubChem BioAssay (NCI).

Some test systems named below: RPMI-8226 leukemia; OVCAR-5 ovarian; OVCAR-4 ovarian; SK-OV-3 ovarian; IGROV1 ovarian; OVCAR-3 ovarian; HS 578T breast; NCI/ADR-RES ovarian; T-47D breast; OVCAR-8 ovarian.
Common to all, as to assay: NCI-60 one-dose screen, 48 h (100 = growth as untreated, 0 = no growth, -100 = all killed)
What all share (settings): 10 µM unless noted

Each structure is given as a SMILES string. Compounds without any hit were thinned out: in the full panel of roughly 83,000, 20% have a hit.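 How to read the values: 0–100, growth inhibition (40 = 60% inhibited); 0, no net growth; -100 to 0, cell death (-40 = 40% of starting cells died; -100 = all dead).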 Values without a mark were called inactive. Calls of active or inactive are those of the source. How the source made its calls: active means growth percent below 10; inactive means the rest.

Take `CCSc1ccc(C2C(Br)C(=O)N2c2cc(OC)c(OC)c(OC)c2)cc1` (configuration not stated): the growth with RPMI-8226 leukemia was 9.73% (active); with OVCAR-5 ovarian it was 31.1%; in the assay on OVCAR-4 ovarian, 38.3%; in the assay with SK-OV-3 ovarian it was 21.8%; in the assay with IGROV1 ovarian, 29.1%; in the assay with OVCAR-3 ovarian, 3.63% (active). The figures for the growth with HS 578T breast, with NCI/ADR-RES ovarian and in the assay on T-47D breast were 8.62% (active), 14% and 67.4%, respectively.

For `COc1ccc2nc(-c3ccc(Cl)cc3)cc(C(=O)N3N=C(c4ccc(N)cc4)CC3c3ccccc3)c2c1` (configuration not stated), the growth was 29% in the assay with RPMI-8226 leukemia; 80.9% in the assay with OVCAR-5 ovarian; 65.8% in the assay on OVCAR-4 ovarian; 46.1% in the assay with SK-OV-3 ovarian; 53.9% in the assay on IGROV1 ovarian; 9.64% (active) in the assay with OVCAR-3 ovarian. Also, the growth is 48.4% with HS 578T breast, 15.2% in the assay with NCI/ADR-RES ovarian and 38.8% in the assay on T-47D breast.

With `COc1ccc(-c2cn(-c3ccc(Cl)cc3)c(=S)[nH]2)cc1OC`, the growth is 12.9% in the assay with RPMI-8226 leukemia; 64.1% in the assay with OVCAR-5 ovarian; 86.8% in the assay with OVCAR-4 ovarian; 79.3% in the assay with SK-OV-3 ovarian; 49.4% with IGROV1 ovarian; 88.4% in the assay on OVCAR-3 ovarian. Further, the growth in the assay with HS 578T breast was 100%; in the assay with NCI/ADR-RES ovarian, 37%; in the assay with T-47D breast, 68.1%.

Regarding `COc1cc(NC(=O)c2cc(O)c(C/C=C(\C)CCC=C(C)C)c(O)c2)cc2c1O[C@]1(C)CC[C@@H](O)C(C)(C)[C@H]1C2`, the growth in the assay with RPMI-8226 leukemia is -30% (active); in the assay with OVCAR-5 ovarian it was 44.9%; in the assay with OVCAR-4 ovarian, 29.6%; in the assay with SK-OV-3 ovarian it was 26.9%; in the assay with IGROV1 ovarian it was 20%; with OVCAR-3 ovarian, -12.1% (active). Also, the growth in the assay on HS 578T breast was 18.4%; in the assay on NCI/ADR-RES ovarian it was 65%; in the assay with T-47D breast, 18%.

As for `Cc1cnc(-c2ccc(-c3ccc(NC(=O)Nc4c(F)cc(F)cc4F)cc3F)c3c2C(=O)NC3)[nH]1`, the growth in the assay on RPMI-8226 leukemia was 22.2%; with OVCAR-5 ovarian, 71%; in the assay on OVCAR-4 ovarian, -16.5% (active); in the assay on SK-OV-3 ovarian, 49.6%; with IGROV1 ovarian it was 33%; in the assay with OVCAR-3 ovarian it was -34% (active). Further, the growth is -5.61% (active) with HS 578T breast, 72.4% with NCI/ADR-RES ovarian and 73.6% in the assay with T-47D breast.

Consider `COc1cc(N=Nc2cc(S(=O)(=O)O)cc3cc(S(=O)(=O)O)cc(O)c23)c(C)cc1N=Nc1c(S(=O)(=O)O)cc2cc(Nc3ccccc3)ccc2c1O`, for which the growth in the assay on RPMI-8226 leukemia is 103%; in the assay on OVCAR-5 ovarian, 111%; with OVCAR-4 ovarian, 97.8%; with SK-OV-3 ovarian it was 102%; in the assay on IGROV1 ovarian, 96.6%; with OVCAR-3 ovarian, 97.2%. In addition, the growth with HS 578T breast is 108%; in the assay with T-47D breast, 93.4%.

For `C[C@]12CC[C@@H]3c4ccc(O)cc4CC[C@H]3[C@@H]1C[C@H](O)C2`, the growth with RPMI-8226 leukemia is 79.7%; with OVCAR-5 ovarian it was 116%; with OVCAR-4 ovarian it was 87%; in the assay on SK-OV-3 ovarian, 82.7%; in the assay with IGROV1 ovarian, 79.2%; in the assay on OVCAR-3 ovarian, 73.2%. Besides, the values for the growth in the assay with HS 578T breast, with NCI/ADR-RES ovarian and in the assay with T-47D breast were 57.6%, 70.9% and 96.9%, respectively.

Take `NC[C@@H]1CCN(c2cc3c(cc2F)c(=O)n(N)c(=O)n3Cc2ccc(-c3ccccc3)cc2)C1`: the growth with RPMI-8226 leukemia was 65.2%; with OVCAR-5 ovarian it was 111%; with SK-OV-3 ovarian, 84.6%; with IGROV1 ovarian, 91.9%; with OVCAR-3 ovarian, 96.4%; with HS 578T breast, 82.9%. Further, the values for the growth in the assay on NCI/ADR-RES ovarian and in the assay on T-47D breast were 95.5% and 89%, respectively.

For `COc1ccc(C2C(c3ccccc3)C(=O)N2c2cc(OC)c(OC)c(OC)c2)cc1I` (configuration not stated), the growth in the assay on OVCAR-5 ovarian was 35.9%; with OVCAR-4 ovarian, 39.8%; in the assay with SK-OV-3 ovarian, 6.66% (active); with IGROV1 ovarian, 20.6%; with OVCAR-3 ovarian it was 12%; in the assay on HS 578T breast, 22.1%. Also, the growth in the assay with NCI/ADR-RES ovarian is 9.97% (active); in the assay with T-47D breast, 69.7%.

For `CCCCCOC(=O)c1ccccc1O`, the growth in the assay on OVCAR-8 ovarian was 107%; in the assay on OVCAR-5 ovarian, 105%; in the assay on OVCAR-4 ovarian it was 95.9%; with SK-OV-3 ovarian, 92.2%; in the assay on IGROV1 ovarian, 111%; in the assay with OVCAR-3 ovarian it was 102%. Besides, the results for the growth with HS 578T breast, in the assay on NCI/ADR-RES ovarian and with T-47D breast were 103%, 110% and 85.8%, respectively.

Regarding `c1ccc(-c2n(Cc3ccc4ccccc4n3)cc[n+]2Cc2ccc3ccccc3n2)cc1`, the growth in the assay on OVCAR-8 ovarian is 33.6%; in the assay with OVCAR-5 ovarian it was 70.5%; with OVCAR-4 ovarian, 32.9%; in the assay with SK-OV-3 ovarian, 48.9%; in the assay with IGROV1 ovarian, 33.9%; in the assay on OVCAR-3 ovarian it was 28.8%. The growth is 60.4% with HS 578T breast, 105% in the assay on NCI/ADR-RES ovarian and 9.75% (active) in the assay on T-47D breast.

Turning to `Cc1nn(-c2ccc(-c3ccc(OC(F)(F)F)cc3)cc2)c2nc(-c3ccccc3)nc(N)c12`, the growth was 93% with OVCAR-8 ovarian; 98.3% with OVCAR-5 ovarian; 102% in the assay with OVCAR-4 ovarian; 108% with SK-OV-3 ovarian; 99.3% in the assay on IGROV1 ovarian; 107% in the assay with OVCAR-3 ovarian. Further, the figures for the growth in the assay with HS 578T breast, in the assay on NCI/ADR-RES ovarian and in the assay on T-47D breast were 115%, 90.8% and 78.5%, respectively.

In the case of `N#Cc1c(-c2ccc(Cl)cc2)cc(-c2cc3ccccc3o2)nc1SCC(=O)c1ccc(Cl)cc1`, the growth in the assay with OVCAR-8 ovarian is 104%; in the assay with OVCAR-5 ovarian, 88.4%; with OVCAR-4 ovarian, 104%; with SK-OV-3 ovarian it was 103%; in the assay with IGROV1 ovarian, 71.5%; in the assay with OVCAR-3 ovarian it was 104%. Also, the growth was 96.3% in the assay on HS 578T breast, 97.9% with NCI/ADR-RES ovarian and 108% in the assay with T-47D breast.

As for `Cc1cccc(C)c1Nc1nnc(-c2ccc(F)cc2)o1`, the growth in the assay on OVCAR-5 ovarian is 93.9%; in the assay with OVCAR-4 ovarian it was 103%; with SK-OV-3 ovarian it was 102%; in the assay with IGROV1 ovarian, 97.9%; with OVCAR-3 ovarian it was 93.6%; with HS 578T breast, 108%. The growth in the assay on NCI/ADR-RES ovarian is 97.8%; in the assay with T-47D breast it was 110%.

Take `CN1CCN(C(=O)[C@@]2(C)CC[C@]3(C)CC[C@]4(C)C(=CC[C@@H]5[C@@]6(C)CC[C@H](OC(=O)c7cccnc7)C(C)(C)[C@@H]6CC[C@]54C)[C@@H]3C2)CC1`: the growth with OVCAR-8 ovarian was 60.2%; with OVCAR-5 ovarian, 78.7%; in the assay on OVCAR-4 ovarian it was 35.2%; with SK-OV-3 ovarian, 79.3%; in the assay on IGROV1 ovarian it was 88.2%; with OVCAR-3 ovarian, 80.9%. For the same compound, the growth is 76.8% in the assay with HS 578T breast, 77.6% with NCI/ADR-RES ovarian and 57.6% in the assay with T-47D breast.

Turning to `Cc1cc(Nc2nc(SCc3ccc(C(=O)Nc4ccc(F)cc4N)cc3)nn3cccc23)n[nH]1`, the growth in the assay on OVCAR-8 ovarian is 15.4%; in the assay with OVCAR-5 ovarian, 52.3%; in the assay with OVCAR-4 ovarian, 40.8%; in the assay on SK-OV-3 ovarian it was 17.9%; in the assay on IGROV1 ovarian it was 33.6%; with OVCAR-3 ovarian, 11.4%. For the same compound, the results for the growth in the assay on HS 578T breast, in the assay with NCI/ADR-RES ovarian and with T-47D breast were 37.4%, 30.2% and 62.1%, respectively.

As for `COc1ccc(Cc2nc(C#N)c(N3CCN(c4ccc(F)cc4)CC3)o2)cc1`, the growth is 103% with OVCAR-8 ovarian; 86.7% in the assay on OVCAR-5 ovarian; 79.3% in the assay on OVCAR-4 ovarian; 89.6% in the assay on SK-OV-3 ovarian; 76.8% in the assay with IGROV1 ovarian; 96.9% with OVCAR-3 ovarian. In addition, the figures for the growth with HS 578T breast, in the assay with NCI/ADR-RES ovarian and in the assay with T-47D breast were 92.5%, 95.3% and 81.2%, respectively.

For `O=c1[nH]nc(-c2ccccc2)c2sc(NC(=S)Nc3ccc(Cl)cc3)nc12`, the growth is 89.6% in the assay on OVCAR-8 ovarian; 98.6% in the assay with OVCAR-5 ovarian; 91.6% in the assay on OVCAR-4 ovarian; 62.3% with SK-OV-3 ovarian; 94.2% with IGROV1 ovarian; 97.5% in the assay on OVCAR-3 ovarian. In addition, the growth in the assay with HS 578T breast was 102%; in the assay with NCI/ADR-RES ovarian it was 95.3%; in the assay on T-47D breast, 59%.

In the case of `CC(C)(C)c1ccc2oc(=O)n(SC(Cl)(Cl)Cl)c2c1`, the growth in the assay with OVCAR-8 ovarian is 111%; in the assay on OVCAR-5 ovarian it was 105%; with OVCAR-4 ovarian, 106%; in the assay with SK-OV-3 ovarian, 102%; with IGROV1 ovarian it was 111%; in the assay on OVCAR-3 ovarian, 106%. For the same compound, the growth was 119% with HS 578T breast and 93.4% in the assay on T-47D breast.

On to `COc1cccc2c1-c1ccccc1C2=O`, for which the growth was 21.5% in the assay with OVCAR-8 ovarian; 65.6% with OVCAR-5 ovarian; 56.5% with OVCAR-4 ovarian; 30.6% with SK-OV-3 ovarian; 33.3% with IGROV1 ovarian; -26.4% (active) with OVCAR-3 ovarian. The growth was 19.6% with HS 578T breast, 8.62% (active) in the assay with NCI/ADR-RES ovarian and 33.2% in the assay with T-47D breast.

Regarding `CN1CCN(S(=O)(=O)O[C@@H]2C(=O)N(c3cc4c5ccccc5ccc4c4ccccc34)[C@H]2c2ccc(F)cn2)CC1`, the growth in the assay on OVCAR-8 ovarian is 85.7%; in the assay on OVCAR-5 ovarian, 108%; in the assay on OVCAR-4 ovarian, 99.1%; in the assay with SK-OV-3 ovarian, 97.9%; with IGROV1 ovarian, 87.8%; in the assay with OVCAR-3 ovarian it was 88.4%. For the same compound, the results for the growth in the assay with HS 578T breast, with NCI/ADR-RES ovarian and in the assay on T-47D breast were 84.1%, 92.2% and 78.9%, respectively.

In the case of `O=C(O)c1cn(C2CC2)c2cc(N3CCN(Cc4nnc(Nc5ccccc5)o4)CC3)c(F)cc2c1=O`, the growth in the assay with OVCAR-8 ovarian is 108%; in the assay with OVCAR-5 ovarian, 94%; in the assay on OVCAR-4 ovarian, 101%; with SK-OV-3 ovarian, 108%; in the assay on IGROV1 ovarian it was 95.9%; in the assay with OVCAR-3 ovarian, 101%. In addition, the figures for the growth with HS 578T breast, in the assay with NCI/ADR-RES ovarian and in the assay on T-47D breast were 98%, 107% and 85.4%, respectively.

Regarding `O=C(O)CCNC1CCCCC1`, the growth with OVCAR-8 ovarian was 99.9%; with OVCAR-5 ovarian it was 86%; with OVCAR-4 ovarian, 103%; in the assay on SK-OV-3 ovarian it was 101%; with IGROV1 ovarian it was 105%; in the assay with OVCAR-3 ovarian, 108%. In addition, the values for the growth in the assay with HS 578T breast, in the assay with NCI/ADR-RES ovarian and in the assay with T-47D breast were 96.6%, 93.1% and 104%, respectively.
